The supplement of paper PMC13380429

Tested on: Vero E6 infected with SARS-CoV-2
Assay: inhibition of SARS-CoV-2 cytopathic effect; higher = more antiviral protection, active = above 15
Details: 48 h

Measured: inhibition of SARS-CoV-2 cytopathic effect

CC1(C)NC(=O)N(c2ccc([N+](=O)[O-])c(C(F)(F)F)c2)C1=O [nilutamide]
inactive: 1 nM 3.3% | 8.33 nM 1.17% | 100 nM 0.03% | 833.33 nM -2.17% | 10000 nM 1.01%

CN1CCN(CCCN2c3ccccc3Sc3ccc(Cl)cc32)CC1 [prochlorperazine]
inactive: 1 nM -0.92% | 8.33 nM 0.64% | 100 nM 0.48% | 833.33 nM -0.06% | 10000 nM 14.6%

C[C@]12N[C@H](Cc3ccccc31)c1ccccc12 [dizocilpine-(-)]
inactive: 1 nM 1.97% | 8.33 nM 1.82% | 100 nM 1.33% | 833.33 nM 1.1% | 10000 nM -0.44%

C[C@@H]1C[C@H]2[C@@H]3CCC4=CC(=O)C=C[C@]4(C)[C@@]3(F)[C@@H](O)C[C@]2(C)[C@H]1C(=O)CO [desoximetasone]
inactive: 1 nM -2.66% | 8.33 nM 0.15% | 100 nM -1.47% | 833.33 nM 1.96% | 10000 nM 0.8%

CC1(C)CC[C@]2(C(=O)O)CC[C@]3(C)C(=CC[C@@H]4[C@@]5(C)CC[C@H](O)C(C)(C)[C@@H]5CC[C@]43C)[C@@H]2C1 [oleanolic-acid]
inactive: 1 nM -0.65% | 8.33 nM -0.09% | 100 nM 0.47% | 833.33 nM -0.94% | 10000 nM -0.53%

CC(C)C[C@@H]1NC(=O)[C@@H](C(C)C)NC(=O)[C@@H]2CCCN2C(=O)[C@@H](CC(=O)O)NC(=O)[C@@H](Cc2c[nH]c3ccccc23)NC1=O
inactive: 1 nM -2.63% | 8.33 nM 1.4% | 100 nM -0.29% | 833.33 nM -0.26% | 10000 nM -0.15%
